Experimental findings from PubChem BioAssay (EPA / NIEHS) are described below.

Assay [1] addresses rat Catechol-O-Methyl Transferase (COMT), Comt (gene 24267) (UniProt P22734). Kind of assay: NVS_ENZ_rCOMT: NovaScreen (NVS) Enzymatic Assay for rat Catechol-O-Methyl Transferase (COMT) (AID 2283235). Summed up:
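Rat dorsal striatum extract served as COMT source; product quantified by HPLC/spectrophotometry, read at 0 h after dosing. Primary single-concentration screen at 25 uM, followed by concentration series to a 50 uM maximum.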

Assay [2] concerns the target human Vascular Endothelial Growth Factor Receptor 1 (VEGFR1), FLT1 (gene 2321) (UniProt P17948). Kind of assay: NVS_ENZ_hVEGFR1: NovaScreen (NVS) Enzymatic Assay for human Vascular Endothelial Growth Factor Receptor 1 (VEGFR1) (AID 2283226). Summed up: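 Kinase activity of recombinant human VEGFR1 was read by fluorescence after electrophoretic separation of product from substrate, 1 h post-dosing; initial duplicate single-point testing at 25 uM, followed by concentration-series follow-up, with DMSO as baseline.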

The target in assay [3] is sheep Cyclooxygenase-2 (Cox2), PTGS2 (gene 443460) (UniProt P79208). Kind of assay: NVS_ENZ_oCOX2: NovaScreen (NVS) Enzymatic Assay for sheep Cyclooxygenase-2 (Cox2) (AID 2283231). Summed up:
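Enzyme extracted from ovine placenta tested cell-free; activity read colorimetrically by absorbance 0.66 hour after dosing. Primary screen in duplicate at 25 uM; hits rerun as concentration series to 50 uM, loss of signal versus DMSO baseline.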

The test system of assay [4] is rat Monoamine Oxidase, MAO-A, Central (MAOAC), gene 29253. Kind of assay: NVS_ENZ_rMAOAC: NovaScreen (NVS) Enzymatic Assay for rat Monoamine Oxidase, MAO-A, Central (MAOAC) (AID 2283243).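 Note: potency refers to inhibition seen as signal drop below DMSO baseline.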 Summed up:
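Scintillation read-out of MAO-A activity in rat brain lysate, 1.5 h post-dosing. Primary single-concentration screen: 25 uM, duplicate; actives re-tested in concentration series. DMSO = negative control/baseline.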

In assay [5] the target is human Tyrosine Protein Kinase Receptor Tie-2 (Tie2), TEK (gene 7010) (UniProt Q02763). Kind of assay: NVS_ENZ_hTie2: NovaScreen (NVS) Enzymatic Assay for human Tyrosine Protein Kinase Receptor Tie-2 (Tie2) (AID 2283225). Summed up:
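Substrate and product were separated by mobility shift and detected by fluorescence after a 1-hour reaction with recombinant Tie2. Chemicals passing a 25 uM single-point screen were titrated to a maximum of 50 uM. Results were normalized to DMSO baseline.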

Assay [6] addresses rat Monoamine Oxidase, MAO-B, Central (MAOBC), Maob (gene 25750) (UniProt P19643). Kind of assay: NVS_ENZ_rMAOBC: NovaScreen (NVS) Enzymatic Assay for rat Monoamine Oxidase, MAO-B, Central (MAOBC) (AID 2283238). Summed up: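 Cell-free radiometric assay, rat brain lysate. Read-out: scintillation counts, 1.17 h post-dosing. Screen 25 uM in duplicate; actives (e.g. ≥30% inhibition) then singleton concentration-response, max 50 uM. Activity loss fitted relative to DMSO.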

Assay [7] relates to guinea pig Leukotriene B4 Receptor (LTB4), gene 100379538. Description: NVS_GPCR_gLTB4: NovaScreen (NVS) G Protein-Coupled Receptor Assay for guinea pig Leukotriene B4 Receptor (LTB4) (AID 2283247). Summed up:
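Membranes from guinea pig spleen incubated 2 h with radioligand and compound; bound counts measured by filtration and scintillation. Screened first at 25 uM in duplicate, then actives titrated to a 50 uM top concentration relative to DMSO.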

Assay [8] deals with rat Monoamine Oxidase, MAO-B, Peripheral (MAOBP), Maob (gene 25750) (UniProt P19643). Description: NVS_ENZ_rMAOBP: NovaScreen (NVS) Enzymatic Assay for rat Monoamine Oxidase, MAO-B, Peripheral (MAOBP) (AID 2283242).
The target of assay [9] is guinea pig Leukotriene D4 Receptor (LTD4), CYSLTR1 (gene 100135514) (UniProt Q2NNR5). Kind of assay: NVS_GPCR_gLTD4: NovaScreen (NVS) G Protein-Coupled Receptor Assay for guinea pig Leukotriene D4 Receptor (LTD4) (AID 2283248). Summed up: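 Guinea pig lung membrane preparation; bound radioligand measured by filter scintillation after 1 h, loss of signal versus DMSO marking displacement. Compounds tested at 25 uM in duplicate, hits retested to max 50 uM.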

The target in assay [10] is sheep Cyclooxygenase-1 (Cox1), PTGS1 (gene 443551) (UniProt P05979). Description: NVS_ENZ_oCOX1: NovaScreen (NVS) Enzymatic Assay for sheep Cyclooxygenase-1 (Cox1) (AID 2283239).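 Note: actives reduce cyclooxygenase activity so potencies are for inhibitors.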 Summed up: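 Native ovine seminal vesicle protein serves as enzyme source in this biochemical assay. Colorimetric signal is recorded 0.66 h after chemical addition, and decreases versus the DMSO control define activity.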

In assay [11] the target is guinea pig Opioid, Kappa 1 Receptor (OpiateK), OPRK1 (gene 100135587) (UniProt P41144). Description: NVS_GPCR_gOpiateK: NovaScreen (NVS) G Protein-Coupled Receptor Assay for guinea pig Opioid, Kappa 1 Receptor (OpiateK) (AID 2283252).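 Note: radioligand displacement from kappa opioid receptor in guinea pig cerebellar membranes; active means reduced radioligand binding relative to DMSO.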 Summed up:
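Cell-free tissue prep: guinea pig cerebellar membranes, radioligand displacement, 2 h incubation. Readout: filtration plus scintillation counting. Primary single-point 25 uM duplicate; actives retested in concentration series; DMSO negative control.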

In assay [12] the target is human Vascular Endothelial Growth Factor Receptor 2 (VEGFR2), KDR (gene 3791) (UniProt P35968). Kind of assay: NVS_ENZ_hVEGFR2: NovaScreen (NVS) Enzymatic Assay for human Vascular Endothelial Growth Factor Receptor 2 (VEGFR2) (AID 2283230). Summed up: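 Cell-free recombinant VEGFR2 kinase, fluorescent substrate with electrophoretic mobility-shift separation; read 1 h after dosing. Screened at 25 uM in duplicate, hits to concentration-response up to 50 uM; loss-of-signal versus DMSO.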
Chain of human Vascular Endothelial Growth Factor Receptor 2 (VEGFR2), KDR (gene 3791) (P35968 whole entry, looked up): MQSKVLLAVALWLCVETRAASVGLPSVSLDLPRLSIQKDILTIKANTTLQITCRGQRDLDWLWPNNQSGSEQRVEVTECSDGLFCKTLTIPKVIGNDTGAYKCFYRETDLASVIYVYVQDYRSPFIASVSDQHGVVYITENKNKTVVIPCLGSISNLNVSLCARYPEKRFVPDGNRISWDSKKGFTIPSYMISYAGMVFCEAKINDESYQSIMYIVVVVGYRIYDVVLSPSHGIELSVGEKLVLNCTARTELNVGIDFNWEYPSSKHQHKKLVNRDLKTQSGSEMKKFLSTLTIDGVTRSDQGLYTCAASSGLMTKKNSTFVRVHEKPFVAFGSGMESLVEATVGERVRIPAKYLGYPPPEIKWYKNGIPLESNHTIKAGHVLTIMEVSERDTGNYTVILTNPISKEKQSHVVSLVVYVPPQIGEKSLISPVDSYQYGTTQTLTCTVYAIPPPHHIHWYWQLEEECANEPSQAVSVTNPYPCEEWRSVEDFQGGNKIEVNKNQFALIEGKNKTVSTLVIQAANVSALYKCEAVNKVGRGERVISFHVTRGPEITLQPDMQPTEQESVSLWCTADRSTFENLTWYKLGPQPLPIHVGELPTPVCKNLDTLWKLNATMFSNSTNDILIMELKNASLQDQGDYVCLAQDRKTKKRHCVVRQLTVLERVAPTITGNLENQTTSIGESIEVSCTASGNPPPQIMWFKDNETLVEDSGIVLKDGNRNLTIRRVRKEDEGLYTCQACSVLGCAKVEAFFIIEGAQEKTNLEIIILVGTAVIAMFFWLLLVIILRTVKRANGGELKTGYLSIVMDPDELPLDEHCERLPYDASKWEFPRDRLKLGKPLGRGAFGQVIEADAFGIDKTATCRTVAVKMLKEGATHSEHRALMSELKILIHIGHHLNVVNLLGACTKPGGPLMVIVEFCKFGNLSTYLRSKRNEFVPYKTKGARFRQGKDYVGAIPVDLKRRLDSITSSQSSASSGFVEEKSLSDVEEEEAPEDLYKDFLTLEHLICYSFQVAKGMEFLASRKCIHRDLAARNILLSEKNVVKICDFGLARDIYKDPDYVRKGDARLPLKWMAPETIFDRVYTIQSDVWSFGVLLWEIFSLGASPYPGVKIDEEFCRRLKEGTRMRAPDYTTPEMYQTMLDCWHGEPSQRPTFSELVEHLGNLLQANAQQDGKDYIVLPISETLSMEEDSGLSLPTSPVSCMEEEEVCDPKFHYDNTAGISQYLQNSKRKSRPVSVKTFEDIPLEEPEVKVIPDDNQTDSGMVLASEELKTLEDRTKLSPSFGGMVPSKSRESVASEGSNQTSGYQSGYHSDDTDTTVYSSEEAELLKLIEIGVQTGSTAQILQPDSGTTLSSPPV

Assay [13] concerns the target Adenosine receptor A1 (Bos taurus) (UniProt P28190). Kind of assay: NVS_GPCR_bAdoR_NonSelective: NovaScreen (NVS) G Protein-Coupled Receptor Assay for bovine Adenosine Receptor (AdoR), Non-selective Binding (AID 2283244). Summed up:
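Cell-free binding with membranes from bovine striatum: radioligand displaced by test chemical, read after 1 h by filtration and scintillation. Single-point 25 uM duplicate primary, 50 uM top concentration in follow-up curves, DMSO baseline.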

For assay [14], the system named is rat Monoamine Oxidase, MAO-A, Peripheral (MAOAP), gene 29253. Kind of assay: NVS_ENZ_rMAOAP: NovaScreen (NVS) Enzymatic Assay for rat Monoamine Oxidase, MAO-A, Peripheral (MAOAP) (AID 2283237). Summed up: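 Scintillation counting tracked MAO-A activity in a cell-free rat liver mitochondrial membrane prep, read 1.17 hours after compound addition. Single-point duplicate testing at 25 uM preceded concentration-response follow-up; activity was fitted relative to DMSO.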

The target in assay [15] is rabbit Imidazoline 2 Central (I2C), CKB (gene 100009085) (UniProt P00567). Description: NVS_ENZ_rabI2C: NovaScreen (NVS) Enzymatic Assay for rabbit Imidazoline 2 Central (I2C) (AID 2283228). Summed up: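 Rabbit brain membranes, cell-free; readout by filter-based scintillation counting 1.5 hours after dosing, loss of signal vs DMSO. Initial duplicate test at 25 uM, then concentration-response with 50 uM top concentration.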

The target in assay [16] is human Serotonin, 5-Hydroxytryptamine Receptor 6 (5HT6), HTR6 (gene 3362) (UniProt P50406). Kind of assay: NVS_GPCR_h5HT6: NovaScreen (NVS) G Protein-Coupled Receptor Assay for human Serotonin, 5-Hydroxytryptamine Receptor 6 (5HT6) (AID 2283253). Summed up:
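Filter scintillation counting of radioligand displacement from HEK293-expressed 5HT6, 1 hour post-dose, with loss of signal relative to DMSO. Single 25 uM duplicates first, with concentration series for confirmation.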

In general, AC50 refers to the concentration at which the activity in the assay is half-maximal.

Structures are written as SMILES. Inconclusive results are not listed. Active and inactive are the calls of the source. Rule for the calls: active = hit-call score of the fitted dose curve at least 0.9, where 1 is the maximum; inconclusive = response in the unintended direction; inactive = score below 0.9.

Chain of guinea pig Opioid, Kappa 1 Receptor (OpiateK), OPRK1 (gene 100135587) (P41144 whole entry, looked up): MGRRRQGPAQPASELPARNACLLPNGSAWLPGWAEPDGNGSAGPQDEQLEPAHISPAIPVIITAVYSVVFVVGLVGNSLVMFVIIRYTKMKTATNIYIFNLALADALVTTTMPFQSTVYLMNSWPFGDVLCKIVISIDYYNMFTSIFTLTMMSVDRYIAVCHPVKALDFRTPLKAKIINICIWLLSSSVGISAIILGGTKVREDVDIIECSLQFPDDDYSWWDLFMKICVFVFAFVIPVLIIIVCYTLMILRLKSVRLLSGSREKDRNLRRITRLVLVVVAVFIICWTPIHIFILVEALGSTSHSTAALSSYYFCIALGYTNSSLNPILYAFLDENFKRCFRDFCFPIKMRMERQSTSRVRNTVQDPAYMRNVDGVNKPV
Chain of human Tyrosine Protein Kinase Receptor Tie-2 (Tie2), TEK (gene 7010) (Q02763 whole entry, looked up): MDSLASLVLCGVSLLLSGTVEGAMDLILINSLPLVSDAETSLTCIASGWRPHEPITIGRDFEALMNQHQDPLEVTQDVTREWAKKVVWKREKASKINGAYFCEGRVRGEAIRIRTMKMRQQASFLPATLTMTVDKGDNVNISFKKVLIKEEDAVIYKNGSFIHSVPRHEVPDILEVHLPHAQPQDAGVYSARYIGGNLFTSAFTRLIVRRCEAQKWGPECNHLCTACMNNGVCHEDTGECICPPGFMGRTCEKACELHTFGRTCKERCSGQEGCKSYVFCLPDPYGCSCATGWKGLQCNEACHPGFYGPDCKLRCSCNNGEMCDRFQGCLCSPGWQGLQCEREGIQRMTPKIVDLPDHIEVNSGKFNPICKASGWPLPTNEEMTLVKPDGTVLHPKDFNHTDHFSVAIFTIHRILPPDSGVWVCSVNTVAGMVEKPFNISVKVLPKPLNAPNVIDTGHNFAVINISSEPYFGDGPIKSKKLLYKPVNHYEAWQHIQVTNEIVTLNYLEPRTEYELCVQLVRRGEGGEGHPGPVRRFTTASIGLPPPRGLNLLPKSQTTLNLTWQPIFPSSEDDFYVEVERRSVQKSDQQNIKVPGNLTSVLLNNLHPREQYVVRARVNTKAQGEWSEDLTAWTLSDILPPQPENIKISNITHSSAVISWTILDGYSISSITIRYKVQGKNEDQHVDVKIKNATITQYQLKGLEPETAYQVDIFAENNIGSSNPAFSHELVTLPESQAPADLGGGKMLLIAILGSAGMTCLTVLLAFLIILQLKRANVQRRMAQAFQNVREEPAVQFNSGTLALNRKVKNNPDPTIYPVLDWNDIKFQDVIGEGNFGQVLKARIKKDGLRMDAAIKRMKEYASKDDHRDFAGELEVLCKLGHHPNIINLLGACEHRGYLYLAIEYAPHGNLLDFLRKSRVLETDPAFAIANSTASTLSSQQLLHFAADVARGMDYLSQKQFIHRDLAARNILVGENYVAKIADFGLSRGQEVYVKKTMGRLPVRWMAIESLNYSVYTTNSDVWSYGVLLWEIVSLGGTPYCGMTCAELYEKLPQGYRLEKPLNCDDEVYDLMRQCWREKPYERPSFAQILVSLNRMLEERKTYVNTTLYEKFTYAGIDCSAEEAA
Chain of human Vascular Endothelial Growth Factor Receptor 1 (VEGFR1), FLT1 (gene 2321) (P17948 whole entry, looked up): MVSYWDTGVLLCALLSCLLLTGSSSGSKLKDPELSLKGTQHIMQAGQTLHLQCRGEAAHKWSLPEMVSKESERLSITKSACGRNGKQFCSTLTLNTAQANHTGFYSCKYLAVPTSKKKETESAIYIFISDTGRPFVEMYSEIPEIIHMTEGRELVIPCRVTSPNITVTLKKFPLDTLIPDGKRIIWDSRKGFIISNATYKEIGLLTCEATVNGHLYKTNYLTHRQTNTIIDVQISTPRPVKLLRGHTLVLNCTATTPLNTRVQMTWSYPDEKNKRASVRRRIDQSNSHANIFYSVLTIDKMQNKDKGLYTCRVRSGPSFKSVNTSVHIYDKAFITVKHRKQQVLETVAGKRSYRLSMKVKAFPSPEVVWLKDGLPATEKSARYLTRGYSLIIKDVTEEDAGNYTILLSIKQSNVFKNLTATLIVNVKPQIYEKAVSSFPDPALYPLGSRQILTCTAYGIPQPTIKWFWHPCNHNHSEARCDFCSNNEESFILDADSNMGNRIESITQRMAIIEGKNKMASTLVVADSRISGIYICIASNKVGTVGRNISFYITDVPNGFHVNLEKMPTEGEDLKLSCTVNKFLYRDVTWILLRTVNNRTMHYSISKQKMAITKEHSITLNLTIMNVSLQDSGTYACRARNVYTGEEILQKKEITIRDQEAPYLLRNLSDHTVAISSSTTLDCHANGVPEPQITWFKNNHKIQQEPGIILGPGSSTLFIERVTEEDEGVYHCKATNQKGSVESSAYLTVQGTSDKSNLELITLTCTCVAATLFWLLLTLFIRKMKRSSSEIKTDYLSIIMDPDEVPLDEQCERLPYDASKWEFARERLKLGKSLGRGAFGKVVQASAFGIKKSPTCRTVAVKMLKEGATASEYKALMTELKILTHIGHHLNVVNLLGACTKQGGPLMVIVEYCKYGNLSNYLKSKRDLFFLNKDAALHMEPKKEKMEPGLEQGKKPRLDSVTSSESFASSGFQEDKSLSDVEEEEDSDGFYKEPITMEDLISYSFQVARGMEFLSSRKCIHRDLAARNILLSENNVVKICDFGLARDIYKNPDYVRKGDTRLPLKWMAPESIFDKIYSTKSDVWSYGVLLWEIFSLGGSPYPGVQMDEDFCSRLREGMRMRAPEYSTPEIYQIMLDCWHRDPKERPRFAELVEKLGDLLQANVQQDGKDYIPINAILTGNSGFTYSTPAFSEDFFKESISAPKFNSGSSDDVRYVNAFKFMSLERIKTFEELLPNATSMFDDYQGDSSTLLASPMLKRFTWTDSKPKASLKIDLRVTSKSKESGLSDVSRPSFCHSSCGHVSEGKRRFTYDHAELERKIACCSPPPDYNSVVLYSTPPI
Chain of rat Catechol-O-Methyl Transferase (COMT), Comt (gene 24267) (P22734 whole entry, looked up): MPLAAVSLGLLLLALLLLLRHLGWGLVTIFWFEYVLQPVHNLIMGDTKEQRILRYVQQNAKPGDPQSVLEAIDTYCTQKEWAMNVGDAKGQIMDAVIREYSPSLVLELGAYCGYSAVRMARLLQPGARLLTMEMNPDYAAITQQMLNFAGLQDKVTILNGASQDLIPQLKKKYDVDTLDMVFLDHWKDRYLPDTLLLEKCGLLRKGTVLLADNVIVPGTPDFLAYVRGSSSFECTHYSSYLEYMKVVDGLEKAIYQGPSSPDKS
Chain of Adenosine receptor A1 (Bos taurus) (P28190 whole entry, looked up): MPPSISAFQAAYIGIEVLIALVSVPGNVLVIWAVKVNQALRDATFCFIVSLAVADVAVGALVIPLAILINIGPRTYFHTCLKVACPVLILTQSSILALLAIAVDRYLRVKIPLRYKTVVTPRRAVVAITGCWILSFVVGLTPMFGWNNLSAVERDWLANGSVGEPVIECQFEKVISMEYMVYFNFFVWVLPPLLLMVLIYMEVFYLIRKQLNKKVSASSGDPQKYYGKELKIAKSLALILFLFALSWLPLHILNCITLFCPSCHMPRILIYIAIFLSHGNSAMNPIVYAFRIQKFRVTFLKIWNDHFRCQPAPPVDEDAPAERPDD

`CCCCc1ccccc1`: the result in [1] was inactive. In the case of `CC(C)(C)c1ccc(O)cc1`, the call in assay [2] was inactive. In the case of `O=[N+]([O-])c1ccc(Cl)c(Cl)c1`, the AC50 in assay [3] is 18.5 µM (active).

For the molecule `CC(=O)c1ccc(-c2ccccc2)cc1`, the concentration at half-maximal activity (AC50) in assay [4] was 18.6 µM (active). For `CC(C)(C)OOC(C)(C)C`, in assay [5], the molecule was classed as inactive. The AC50 in assay [6] was 13.1 µM (active).

For the molecule `O=C(O)C1C(C(=O)O)C2(Cl)C(Cl)=C(Cl)C1(Cl)C2(Cl)Cl` (configuration not stated), the AC50 in assay [7] is 2.88 µM (active). As to `CCOC(=O)c1ccccc1C(=O)OCC`, the outcome in [8] was inactive. Also, in assay [4], the AC50 was 15.2 µM (active). On to `c1nc[nH]n1`, for which the result in assay [9] was inactive. As to `CCOP(=S)(OCC)SCSCC`, the result in assay [10] was inactive. As for `Cc1ccc2c(c1N)C(=O)c1ccccc1C2=O`, the AC50 in [2] and in [4] was 25 µM (active) each time. `Cc1cc(C)c(C(=O)P(=O)(c2ccccc2)c2ccccc2)c(C)c1`: the AC50 in assay [11] is 25 µM (active). For `CC1(C)CN=C(NN=C(/C=C/c2ccc(C(F)(F)F)cc2)/C=C/c2ccc(C(F)(F)F)cc2)NC1`, the molecule was classed as inactive in assay [5]. The results for the AC50 in assay [3] and in assay [10] were 17.4 µM (active) and 5.74 µM (active), respectively.

On to `CCCN(CCC)c1c([N+](=O)[O-])cc(C(C)C)cc1[N+](=O)[O-]`, for which the outcome in assay [12] and in assay [13] was inactive. With `ClC(Cl)c1ccccc1`, the molecule was classed as inactive in [14] and in [9].

As for `Cc1cccc(N)c1`, the result in assay [15] and in assay [12] was inactive.

As to `CCCCOCCOP(=O)(OCCOCCCC)OCCOCCCC`, the AC50 in [11] was 16.5 µM (active). Consider `CSC(C)(C)C=NO`, for which the outcome in assay [5], in assay [1], in assay [13], in assay [7], in [11] and in assay [16] was inactive. For the molecule `CCOP(=S)(OCC)SCS(=O)(=O)CC`, in assay [4], the AC50 is 7.29 µM (active). As for `ClC1=C(Cl)C2(Cl)C3C(Cl)C(Cl)CC3C1(Cl)C2(Cl)Cl` (configuration not stated), the result in [12] was inactive.
